Measurements reported in PubChem BioAssay.
Several values for one entry are separate records, joined by “and”; a condition that tells them apart may be missing. Equal values may be shown once. Activity calls are given as the source filed them. No rule for the calls is given here.

Key:
[1] = test system: Botulinum neurotoxin type F light chain protease (Clostridium botulinum); assay: Botulinum neurotoxin type F light chain protease inhibition, multiplex microsphere flow cytometry, validation set (AID 588459); settings: multiplex microsphere protease substrate cleavage assay, at 10 µM, hits give high values
[2] = biological target: Botulinum neurotoxin type A (Clostridium botulinum) (UniProt P0DPI0); assay: BoNT/A light chain protease inhibitors, biochemical, multiplex microsphere flow cytometry, validation set (AID 588460); settings: at 10 µM, hits give high values
[3] = biological target: Lethal factor (Bacillus anthracis) (UniProt P15917); assay: Lethal factor protease inhibitors, Bacillus anthracis, multiplex microsphere cleavage assay, validation set (AID 588461); settings: flow cytometry, at 10 µM, hits give high values
Chain of Lethal factor (Bacillus anthracis) (P15917 whole entry, looked up): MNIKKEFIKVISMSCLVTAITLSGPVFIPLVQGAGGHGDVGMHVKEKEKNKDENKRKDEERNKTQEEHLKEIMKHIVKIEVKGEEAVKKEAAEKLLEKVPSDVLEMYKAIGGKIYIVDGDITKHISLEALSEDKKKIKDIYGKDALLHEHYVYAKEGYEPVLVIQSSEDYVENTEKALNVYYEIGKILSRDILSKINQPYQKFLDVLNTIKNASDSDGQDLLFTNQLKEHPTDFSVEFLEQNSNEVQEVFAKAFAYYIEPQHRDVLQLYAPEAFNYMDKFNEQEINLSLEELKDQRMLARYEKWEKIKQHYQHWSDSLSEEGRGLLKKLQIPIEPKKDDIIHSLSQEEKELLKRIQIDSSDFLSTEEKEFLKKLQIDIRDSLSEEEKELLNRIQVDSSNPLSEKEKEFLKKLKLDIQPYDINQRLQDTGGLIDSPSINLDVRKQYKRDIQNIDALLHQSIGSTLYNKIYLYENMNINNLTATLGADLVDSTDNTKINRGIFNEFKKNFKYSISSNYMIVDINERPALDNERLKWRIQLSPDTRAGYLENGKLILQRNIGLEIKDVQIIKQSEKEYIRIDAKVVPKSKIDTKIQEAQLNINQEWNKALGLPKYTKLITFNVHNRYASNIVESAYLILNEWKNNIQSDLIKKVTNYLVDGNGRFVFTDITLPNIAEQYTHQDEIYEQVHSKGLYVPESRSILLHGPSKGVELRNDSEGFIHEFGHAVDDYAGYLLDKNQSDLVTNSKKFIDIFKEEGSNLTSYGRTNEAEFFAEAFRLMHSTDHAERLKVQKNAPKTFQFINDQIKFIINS

Chain of Botulinum neurotoxin type A (Clostridium botulinum) (P0DPI0 whole entry, looked up): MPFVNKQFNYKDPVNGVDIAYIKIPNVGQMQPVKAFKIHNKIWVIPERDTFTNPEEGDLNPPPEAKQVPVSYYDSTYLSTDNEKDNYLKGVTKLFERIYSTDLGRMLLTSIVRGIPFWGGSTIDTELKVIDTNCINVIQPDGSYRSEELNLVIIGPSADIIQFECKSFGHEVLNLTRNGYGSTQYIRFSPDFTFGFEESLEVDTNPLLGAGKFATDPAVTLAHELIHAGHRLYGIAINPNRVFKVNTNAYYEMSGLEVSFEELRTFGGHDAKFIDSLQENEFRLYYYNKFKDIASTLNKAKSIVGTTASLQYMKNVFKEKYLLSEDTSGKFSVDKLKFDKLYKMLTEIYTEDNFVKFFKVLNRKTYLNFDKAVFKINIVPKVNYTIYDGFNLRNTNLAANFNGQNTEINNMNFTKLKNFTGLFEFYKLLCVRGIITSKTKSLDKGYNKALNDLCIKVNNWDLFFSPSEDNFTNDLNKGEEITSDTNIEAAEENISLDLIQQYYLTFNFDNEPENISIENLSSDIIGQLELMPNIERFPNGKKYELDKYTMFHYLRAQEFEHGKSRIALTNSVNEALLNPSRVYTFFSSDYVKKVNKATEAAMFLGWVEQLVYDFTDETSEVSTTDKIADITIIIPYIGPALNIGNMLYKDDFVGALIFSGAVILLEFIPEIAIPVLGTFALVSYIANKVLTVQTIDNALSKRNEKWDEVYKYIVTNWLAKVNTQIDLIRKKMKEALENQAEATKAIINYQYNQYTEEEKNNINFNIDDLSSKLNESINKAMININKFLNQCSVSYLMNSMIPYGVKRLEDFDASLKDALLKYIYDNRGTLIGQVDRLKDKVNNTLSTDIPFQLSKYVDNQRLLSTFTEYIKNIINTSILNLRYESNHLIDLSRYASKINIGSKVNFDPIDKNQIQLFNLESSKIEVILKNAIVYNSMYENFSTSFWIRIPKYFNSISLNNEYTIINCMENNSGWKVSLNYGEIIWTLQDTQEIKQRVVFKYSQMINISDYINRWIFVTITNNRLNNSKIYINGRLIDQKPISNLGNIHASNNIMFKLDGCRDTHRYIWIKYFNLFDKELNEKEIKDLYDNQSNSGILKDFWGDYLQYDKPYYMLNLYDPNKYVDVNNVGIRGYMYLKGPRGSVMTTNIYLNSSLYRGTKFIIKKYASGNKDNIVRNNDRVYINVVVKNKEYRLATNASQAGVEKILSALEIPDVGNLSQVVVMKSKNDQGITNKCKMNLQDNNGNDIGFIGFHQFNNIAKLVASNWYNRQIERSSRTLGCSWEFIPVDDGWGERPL

| SMILES | inhibition [1] | inhibition [2] | inhibition [3] |
| --- | --- | --- | --- |
| C[C@@H]1C[C@H]2[C@@H]3CCC4=CC(=O)C=C[C@]4(C)[C@@]3(F)[C@@H](O)C[C@]2(C)[C@@]1(O)C(=O)COP(=O)(O)O | 2.6% (inactive) | 0.2% (inactive) | 0.9% (inactive) |
| COc1ccccc1CCn1cnc2c3cc(C)ccc3n(C)c2c1=O | -0.5% (inactive) | -1% (inactive) | -9.2% (inactive) |
| COc1ccc2c(c1OC)C(C1c3c(cc4c(c3OC)OCO4)CCN1C)OC2=O (stereo unspecified) | 1.6% (inactive) | -0.7% (inactive) | 3.5% (inactive) |
| O=C(CN1CC[n+]2c(-c3cccs3)csc21)c1ccc(Br)cc1 | 0.8% (inactive) | -0.2% (inactive) | -1.6% (inactive) |
| CC1(C)C(=O)OC(c2cccs2)C2(CCCCC2)C1=O (stereo unspecified) | -2.1% (inactive) | -1.3% (inactive) | -6.2% (inactive) |
| c1ccc(-c2ccccn2)nc1 | -0.7% (inactive) | 0.3% (inactive) | 6.3% (inactive) |
| Cc1nnc(NS(=O)(=O)c2ccc(N)cc2)s1 | 2.8% (inactive) | -1.1% (inactive) | -2.8% (inactive) |
| O=C(/C=C/c1ccc2c(c1)OCO2)NCc1ccc(F)cc1 | -14.5% (inactive) | -2.4% (inactive) | -3.4% (inactive) |
| COc1cccc(N2CC34C=CC(O3)C(C(=O)O)C4C2=O)c1 (stereo unspecified) | 3.9% (inactive) | 0.3% (inactive) | 6% (inactive) |
| Cc1ccc2[nH]c3c(c2c1)CN(C(=O)CN1CCSCC1)CC3 | 61.5% (active) | 3.7% (inactive) | 11.6% (inactive) |
| COc1ccc(NC(=S)N2CCN(CCN3C(=O)c4cccc5cccc(c45)C3=O)CC2)cc1 | 2.5% (inactive) | 1.6% (inactive) | -3.3% (inactive) |
| Cc1ccc(OCCCCn2ccnc2C)c(C)c1 | -5.4% (inactive) | -1.6% (inactive) | -1.6% (inactive) |
| COc1cc2nc(N3CCN(C(=O)C4CCCO4)CC3)nc(N)c2cc1OC (stereo unspecified) | 3.3% (inactive) and 1.5% (inactive) | 0% (inactive) | -5.7% (inactive) and -7.8% (inactive) |
| COc1ccc(-c2coc3cc(OC(=O)N4CCOCC4)ccc3c2=O)cc1 | 4.3% (inactive) | -1.4% (inactive) | -0.4% (inactive) |
| Cc1ccc2c(c1)OC(=O)CC2c1ccccc1 (stereo unspecified) | -4.2% (inactive) | -1.1% (inactive) | -4.4% (inactive) |
| Cc1ccc(S(=O)(=O)NC(C(=O)Oc2cc3oc(=O)cc(C)c3cc2Cl)C(C)C)cc1 (stereo unspecified) | 0.5% (inactive) | 0.5% (inactive) | -3.2% (inactive) |
| CCOC(=O)C(NC(C)=O)C(O)c1ccc([N+](=O)[O-])cc1 (stereo unspecified) | 7.5% (inactive) | 2.6% (inactive) | -2.3% (inactive) |
| Cc1ccc2nc(N=C(N)N)nc(C)c2c1 | 3.2% (inactive) | -0.2% (inactive) | -12.1% (inactive) |
| O=c1nc2cccc3c2=c(/c1=C(\O)c1ccccc1)c1ccccc1c3=O | 3.2% (inactive) | 0.6% (inactive) | -0.8% (inactive) |
| CCc1oc2ccccc2c1C(=O)c1cc(Br)c(O)c(Br)c1 | -6.8% (inactive) | -0.5% (inactive) | -0.4% (inactive) |
| CN1C(C(=O)Nc2ccccn2)=C(O)c2sccc2S1(=O)=O | 0.5% (inactive) | -0.2% (inactive) | -1.1% (inactive) |
| COc1ccc2nc(Nc3nc(CSc4ccc(C)cc4)cc(=O)[nH]3)nc(C)c2c1 | 0.6% (inactive) | -0.3% (inactive) | 2% (inactive) |
| CSCC[C@H](NC(=O)OC(C)(C)C)C(=O)N1CCC(C(=O)N[C@@H](C)C(=O)O)CC1 | -3.4% (inactive) | 0.4% (inactive) | -4.2% (inactive) |
| CC(=O)CCCCn1c(=O)c2c(ncn2C)n(C)c1=O | -1.6% (inactive) | 0.1% (inactive) | -6.2% (inactive) |
| O=c1[nH]cc(F)c(=O)[nH]1 | 0.6% (inactive) | -1.2% (inactive) | -1.9% (inactive) |
| O=c1ccc2ccccc2o1 | -3% (inactive) | -1.4% (inactive) | -1.4% (inactive) |
| CN1CCc2c(n(CC(O)CN(CCO)CCO)c3ccccc23)C1=O (stereo unspecified) | -0.1% (inactive) | 0.2% (inactive) | -3.6% (inactive) |
